Hits are enriched below; roughly 12% of the tested compounds scored in any of these assays.
Pf growth 48h: P. falciparum growth inhibition at 48 hours (one generation); hit rate 5.9% among 310,000; AID 504832; P. falciparum luciferase growth in erythrocytes, 48 h; Potency, µM (series often up to 28.7 µM), for the others: top-dose activity change, negative = inhibition, most hits filed as inhibitors; further: on the % scale 0 is the no-effect control and ±100 the full control effect
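Compounds are pin-transferred into medium, infected erythrocytes (2% hematocrit, 0.1% parasitemia final) are added, and plates sit one parasite generation at 37 C in 5% CO2. Detection reagent is then added and luminescence measured.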
AmpC detergent: inhibitors of E. coli AmpC beta-lactamase with detergent | Potency, µM (highest dose often 114 µM), inactives show top-dose activity change, negative = inhibition, actives largely listed as inhibitors | hit rate 0.041% among 370,000 | AmpC hydrolysis of nitrocefin, absorbance 480 nm, 0.01% Triton | AID 485294;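 further: 0% = no-compound wells and -100% = no-enzyme wells; nearly all actives have a fitted effect of over 25% in size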
Target sequence (P00811 whole entry, looked up): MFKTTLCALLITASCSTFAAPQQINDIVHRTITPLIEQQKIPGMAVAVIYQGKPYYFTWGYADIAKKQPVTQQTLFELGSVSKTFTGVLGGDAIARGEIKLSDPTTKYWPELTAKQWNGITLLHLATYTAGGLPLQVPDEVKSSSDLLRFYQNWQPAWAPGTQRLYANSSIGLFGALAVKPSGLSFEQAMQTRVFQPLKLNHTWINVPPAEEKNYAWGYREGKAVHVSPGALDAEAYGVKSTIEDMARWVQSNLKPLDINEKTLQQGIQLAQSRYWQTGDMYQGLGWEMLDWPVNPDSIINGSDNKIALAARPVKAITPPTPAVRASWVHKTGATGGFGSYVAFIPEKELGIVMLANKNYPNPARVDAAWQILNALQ
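AmpC (5.3 nM in the dispensed reagent) in 20 mM phosphate pH 7.0 with 0.01% (detergent screen) or 0.0001% Triton X-100 was preincubated with compounds for 15 min at room temperature. Nitrocefin was then added from an 800 uM solution, and hydrolysis was followed at 480 nm.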
SARS PLpro yeast: SARS-CoV PLP inhibition in yeast | S. cerevisiae expressing SARS-CoV PLpro, growth rescue | Potency, µM (top dose mostly 32.9 µM), for inactives: at the highest dose activity, positive = growth rescue, hits mostly activators | hit rate 0.19% among 330,000; calls by dose curve; further: 0% is about no effect; nearly all actives have a fitted effect of over 55% in size
Sm TGR block: S. mansoni TGR enzyme inhibition | AID 485364 | Potency, µM (highest dose often 114 µM), without a hit: at the top dose activity change, negative = inhibition, actives largely listed as inhibitors | hit rate 3% among 360,000 | Q962Y6 | purified TGR, DTNB reduction, TNB absorbance 405 nm; further: on the % scale 0 is the no-effect control and ±100 the full control effect; nearly all actives have a fitted effect of over 60% in size
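First, TGR (20 nM dispensed) and NADPH were mixed with compound. Second, a 15 min room-temperature incubation followed. Third, further NADPH and then DTNB were added to start the reaction. Finally, TNB absorbance was monitored kinetically.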
Pf growth 96h: inhibits malaria parasite growth, 96 h. P. falciparum luciferase reporter growth, 96 h. Potency, µM (series often up to 28.7 µM), inactives show at the top dose activity change, negative = inhibition, hits mostly inhibitors. hit rate 6.9% among 320,000; further: on the % scale 0 is the no-effect control and ±100 the full control effect
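Two-generation exposure (96 h) targets delayed-death phenotype. Reporter parasites carrying integrated firefly luciferase, in red cells at 2% hematocrit and 0.05% parasitemia final, kept at 37 C, 5% CO2; luminescence loss indicates inhibition.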
AmpC inh no detg: blocks E. coli AmpC beta-lactamase in detergent-free assay; hit rate 0.52% among 330,000; AmpC nitrocefin hydrolysis, absorbance 480 nm, 0.0001% Triton; P00811; Potency, µM (top dose mostly 57.1 µM), without a hit: at the top dose activity change, negative = inhibition, usual class: inhibitors; AID 485341;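 further: plate controls were no compound for no effect and no enzyme for full effect; nearly all actives have a fitted effect of over 20% in size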
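AmpC (5.3 nM in the dispensed reagent) in 20 mM phosphate pH 7.0 with 0.01% (detergent screen) or 0.0001% Triton X-100 was preincubated with compounds for 15 min at room temperature. Nitrocefin was then added from an 800 uM solution, and hydrolysis was followed at 480 nm.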
* hit, by the source's call; [ ] = remark or other dose. Unless noted, the call rests on the fitted dose curve; in most records, active means well fitted curve in the direction sought with a large enough effect; inconclusive means small, poorly fitted or top-dose-only effect, or another doubt; inactive means no such curve, though single readings can be large; an effect the other way counts as inactive or inconclusive. Potency means the concentration at half of the fitted maximal effect.

What do the screens show for `Cc1ccc(CSC2=Nc3ccccc3C3=NC(CC(=O)NC4CCCCC4)C(=O)N23)cc1` (centres undefined)?
AmpC detergent: 6.3%; Sm TGR block: 4.6%

What do the screens show for `COC(=O)C1=CN(c2cccc(C)c2)C=C(C(=O)OC)C1c1cc(OC)c(O)c([N+](=O)[O-])c1`?
Pf growth 48h: 8.28µM*; AmpC detergent: -0.6%; SARS PLpro yeast: -5.1%; Sm TGR block: 2.5%; Pf growth 96h: inconclusive; AmpC inh no detg: 80.8%

How did COc1ccc(-c2cc(C(F)(F)F)nc(S(=O)(=O)CCCC(=O)Nc3cccnc3Cl)n2)cc1OC do in these assays?
Pf growth 48h: 11.7µM*; AmpC detergent: -7.6%; SARS PLpro yeast: -1.7%; Sm TGR block: inconclusive; Pf growth 96h: -9.3%; AmpC inh no detg: 39.8%

How did COc1ccc(NC(=O)CCn2cnc3onc(-c4ccc(F)cc4)c3c2=O)cc1OC do in these assays?
AmpC detergent: -7.5%; Sm TGR block: -19.8%

Results for Cc1ccc(N/N=C/c2c(O)n(-c3ccccc3)c(=O)[nH]c2=O)cc1 ?
Pf growth 48h: 52.0%; AmpC detergent: -3.8%; SARS PLpro yeast: -8.5%; Sm TGR block: 17.8µM*; Pf growth 96h: 39.1%; AmpC inh no detg: -31.2%

Results for CCS(=O)(=O)N1Cc2ccccc2CC1C(=O)OCC(=O)N(C(C)C)C(C)C (centres undefined) ?
Pf growth 48h: inconclusive; AmpC detergent: -13.2%; SARS PLpro yeast: 1.2%; Sm TGR block: -1.1%; Pf growth 96h: 9.28µM*; AmpC inh no detg: 68.6%

What do the screens show for `COc1ccc2c(c1)c1c(c(=O)n(-c3ccc(OC)c(OC)c3)c(=O)n1CC(=O)N1CCCC1)n2C`?
AmpC detergent: 0.3%; Sm TGR block: -6.5%

Results for CCOC(=O)C1(Cc2ccccc2Cl)CCN(C(=O)CN2CCOC2=O)CC1 ?
Pf growth 48h: 0.0%; AmpC detergent: -4.7%; SARS PLpro yeast: -1.3%; Sm TGR block: -23.6%; Pf growth 96h: 38.9%; AmpC inh no detg: 33.6%

Results for Cc1nc(C)c(C(=O)N/N=C/c2cc(Br)ccc2O)s1 ?
Pf growth 48h: 2.33µM*; AmpC detergent: -17.2%; SARS PLpro yeast: 2.7%; Sm TGR block: -1.4%; Pf growth 96h: 5.22µM*; AmpC inh no detg: -39.3%

Results for Cc1cccc(-n2cc(CNCCN3CCOC3=O)c(-c3cccc(F)c3)n2)c1 ?
Pf growth 48h: -0.5%; AmpC detergent: -3.8%; SARS PLpro yeast: -0.5%; Sm TGR block: -21.2%; Pf growth 96h: 13.8%; AmpC inh no detg: 97.6%

How did O=c1[nH]c(NCCO)nnc1Cc1ccccc1 do in these assays?
Pf growth 48h: 37.1%; AmpC detergent: -7.4%; SARS PLpro yeast: 0.5%; Sm TGR block: -6.1%; Pf growth 96h: 49.8%; AmpC inh no detg: -3.9%

What do the screens show for `C=CCOc1ccc(/C=C2\SC(=Nc3cccnc3)NC2=O)cc1`?
Pf growth 48h: inconclusive; AmpC detergent: -5.0%; SARS PLpro yeast: -0.1%; Sm TGR block: -0.5%; Pf growth 96h: 10.4µM*; AmpC inh no detg: -14.6%

How did CC(C)c1ccc(NC(=O)CSc2nc(=O)n(Cc3cccnc3)c3c2CCC3)cc1 do in these assays?
AmpC detergent: -3.5%; Sm TGR block: -17.6%

What do the screens show for `CC1(C)CC(=O)C=C(NC2CCCCCCC2)C1`?
Pf growth 48h: inconclusive; AmpC detergent: inconclusive; SARS PLpro yeast: 11.3%; Sm TGR block: -31.8%; Pf growth 96h: 3.7µM*; AmpC inh no detg: -11.9%

How did O=C(Nc1ccc(S(=O)(=O)NC2=NCCCCC2)cc1)c1ccc([N+](=O)[O-])s1 do in these assays?
Pf growth 48h: 10.4µM*; AmpC detergent: -5.2%; SARS PLpro yeast: -19.9%; Sm TGR block: -21.9%; Pf growth 96h: 13.1µM*; AmpC inh no detg: -40.9%

What do the screens show for `Cc1ccc(NC2=C(N3CCOCC3)C(=O)c3ccccc3C2=O)cc1`?
Pf growth 48h: 2.08µM*; AmpC detergent: 7.6%; SARS PLpro yeast: -20.4%; Sm TGR block: inconclusive; Pf growth 96h: 2.62µM*; AmpC inh no detg: -16.3%

What do the screens show for `CC1CN(c2cc(-c3ccccc3)c3ccccc3n2)CC(C)O1` (centres undefined)?
AmpC detergent: 1.5%; SARS PLpro yeast: -23.6%; Sm TGR block: 6.6%; Pf growth 96h: 2.62µM*; AmpC inh no detg: 78.4%

What do the screens show for `CCOC(=O)c1c(-c2ccco2)csc1NC(=O)COC(=O)c1cnccn1`?
Pf growth 48h: 23.6%; AmpC detergent: 0.0%; SARS PLpro yeast: 0.0%; Sm TGR block: 7.94µM*; Pf growth 96h: inconclusive; AmpC inh no detg: 45.5%

What do the screens show for `Cc1cc(NCc2ccccn2)n2nc(C)c(-c3ccc(Cl)cc3)c2n1`?
Pf growth 48h: 1.65µM*; AmpC detergent: 8.3%; SARS PLpro yeast: -0.5%; Sm TGR block: 4.6%; Pf growth 96h: 2.94µM*; AmpC inh no detg: 76.6%

How did Cc1ccc(C(=O)Nc2ccc(N3CCN(S(C)(=O)=O)CC3)cc2)cc1C do in these assays?
Pf growth 48h: 38.6%; AmpC detergent: -3.1%; SARS PLpro yeast: 0.3%; Sm TGR block: 19.4%; Pf growth 96h: inconclusive; AmpC inh no detg: -14.0%

Results for Cc1cccc(N(C)S(=O)(=O)c2ccc(-c3cc(C)no3)s2)c1 ?
Pf growth 48h: 30.0%; AmpC detergent: -15.1%; SARS PLpro yeast: -12.6%; Sm TGR block: 2.9%; Pf growth 96h: 32.2%; AmpC inh no detg: -12.7%

What do the screens show for `CC1(C)CC(=O)C=C(NC2CCCCCC2)C1`?
Pf growth 48h: inconclusive; AmpC detergent: inconclusive; SARS PLpro yeast: 0.5%; Sm TGR block: -13.3%; Pf growth 96h: 11.7µM*; AmpC inh no detg: -15.6%

How did CCOC(=O)c1c(CN(C)C)oc2cc(CN(C)C)c(O)c(CSc3ccccc3)c12 do in these assays?
Pf growth 48h: 0.37µM*; AmpC detergent: -9.6%; SARS PLpro yeast: -0.1%; Sm TGR block: -20.2%; Pf growth 96h: 2.33µM*; AmpC inh no detg: 141.6%

How did Cn1c(CCNC(=O)c2ccco2)nc2cc(NC(=O)COc3ccc(Cl)cc3)ccc21 do in these assays?
AmpC detergent: 0.0%; Sm TGR block: -0.4%

How did Cc1cccc(NC(=O)c2nc[nH]c2C(=O)N(C)Cc2ccccc2)c1 do in these assays?
Pf growth 48h: 13.1%; AmpC detergent: 1.6%; SARS PLpro yeast: -0.6%; Sm TGR block: inconclusive; Pf growth 96h: inconclusive; AmpC inh no detg: -1.6%

How did O=C(CBr)c1ccc([N+](=O)[O-])c(CS(=O)(=O)c2ccc(Cl)cc2)c1 do in these assays?
Pf growth 48h: 1.9%[0.00184 µM]; AmpC detergent: 1.4%; SARS PLpro yeast: -3.3%; Sm TGR block: 5.01µM*; Pf growth 96h: 0.0%; AmpC inh no detg: -36.7%

How did CC(=O)c1ccc(NC(=O)CSc2nnc(Cn3c(=O)sc4ccccc43)n2C)cc1 do in these assays?
Pf growth 48h: -14.5%; AmpC detergent: inconclusive; SARS PLpro yeast: -14.6%; Sm TGR block: -8.1%; Pf growth 96h: -3.0%; AmpC inh no detg: 2.3%
